# According to the supplement of paper PMC10338343:
# ± gives the standard deviation.
# System: MILI (PIWIL2) piRISC loaded with L1MC piRNA (26 nt)
# Experiment: pre-steady-state target cleavage rate (min^-1); guide: L1MC piRNA 5'p-UAACUAAAUACUAUGCAAGCUGUAGG; MIWI and MILI are mouse PIWI proteins and EfPiwi is from a freshwater sponge; tags in brackets are library labels; higher = faster piRNA-guided slicing of the target
# Conditions: auxiliary factor: 500 nM mouse GTSF1
# Summary of the method: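 For Cleave-'n-Seq, a transcribed, DNA-blocked target RNA library […] met 1 nM active affinity-purified piRISC with one synthetic guide at 33 °C for 0–8 or 0–960 min in HEPES–potassium acetate buffer, with or without 500 nM GTSF1 partner protein. Uncleaved targets were sequenced and normalised to depth and weakly complementary targets, with three trials pooled and k3 capped at 0.0001 min^-1. A burst-and-steady-state fit supplied the pre-steady-state cleavage rate.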
# 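Further: 1 nM active piRISC with 0.1 nM target library at 33 °C single turnover.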
row,Sequence,pre-steady-state target cleavage rate
1,UCCUGGAUGUCCUUGCAUAGUAUUAAGAUA,0.00928 ± 0.0043
2,UCCUGGAACAGCUUGCAUAUGUAUUUAGUUA,0.00424 ± 0.0037
3,UCCUGGUACAGCUUGCUUAGUAUUUACAAA,0.0242 ± 0.009
4,UCCUGCUACAGCUUCCAUAGUUUUUAGUUA,0.0226 ± 0.01
5,UCCUCCUACAGCUUGCAUACUAUUUUCAAA,0.0677 ± 0.018
6,UCCUCCUACAGCUUGCAAUCUAUUUAGAAA,0.0218 ± 0.007
7,UCCUCCUACAGCAAGCAUAGUAUUUAGUAA,0.238 ± 0.02
8,UCCUGGAUCAGCUUGCAUAGUAAUUUCAAA,0.042 ± 0.016
9,UCCUGGAUGUCGAAGACAUAGUAUUUAGUUA,0.0117 ± 0.0056
10,UCCUGGAUCAGCUUGCAUACUAUUUUCAAA,0.00818 ± 0.004
11,UCCUGGAUCAGCUUGCUAAGUAUUUAGAAA,0.0172 ± 0.006
12,UCCUGGAUGUGCUUGCAUAGUAUUUACAUA,0.0112 ± 0.0044
13,UCCUGGAACAGCUUGCAUAGUAUUAACUUA,0.0356 ± 0.0096
14,UCCUGGUACAGCUUGCAUAGUAUUUUCAUA,0.0352 ± 0.014
15,UCCUGGAAGUCCUUGCAUAGUAUUUUCAAA,0.0197 ± 0.0079
16,UCCUGGAUGAGCUUGCAUAGUAUUUGUUA,0.118 ± 0.028
17,UCCUGGAUCAGCUUGCAUAGAAUUAAGUUA,0.0383 ± 0.011
18,UCCUGGAUCAGCUUGCAUAGUAUUGAGUUA,0.227 ± 0.039

row,Sequence,pre-steady-state target cleavage rate
1,UCCUGGAUCAGCUUGCAUAGUAUUAUCUAA,0.0859 ± 0.021
2,UCCUGGAUGAGCUUGCAUAGUAUAUAGUAA,0.163 ± 0.039
3,UCCUGGUACAGCUUGCUAAGUAUUUACAAA,0.0119 ± 0.0056
4,UCCUGGAACAGCUUGCAAUGUAUUUACAAA,0.0552 ± 0.017
5,UCCUGGUACAGCUUGCAUAGUUAAUAGAAA,0.00845 ± 0.0048
6,UCCUGGAACAGCUUGCAUCAGUAUUUAGUUA,0.0151 ± 0.0061
7,UCCUGGAUGUCCUUGCAUAGUAUAUUGUUA,0.0329 ± 0.0079
8,UCCUGGAUCACCUUGCAUAGAAUUUAGUUA,0.017 ± 0.0097
9,UCCUGGAUGAGCUUGCUUAGUAUUUACAAA,0.0262 ± 0.011
10,UCCUGGAUCAGCUUGCUAUGUAUUUAGUAA,0.00621 ± 0.0032
11,UCCUGGAUGUCGUACCAUAGUAUUUAGUUA,0.0168 ± 0.0047
12,UCCUCCUACAGCUUGCAUAGAUAUUAGAAA,0.00453 ± 0.0044
13,UCCUGGAUGUCGAACGUUGAGUAUUUAGUUA,< 0.0001
14,UCCUGGAUCUCGUUGCAUAGUAUUUUCAAA,0.0482 ± 0.013
15,UCCUGCUACAGCUUGCUAAGUAUUUAGUAA,0.0923 ± 0.022
16,UCCUCCUACAGCUACCAUAGUAUUUACAAA,0.0179 ± 0.008
17,UCCUGGUACAGCUUGGAUUGUAUUUAGUUA,0.0395 ± 0.013

# Same assay, conditions: auxiliary factor: none (no GTSF1)
row,Sequence,pre-steady-state target cleavage rate
1,UCCUGGAUGUCGAACGUAUCUAUAAAGUUA,< 0.0001
2,UCCUGGAUGUCGUUGCAUAGUUUAUAGUUA,0.0036 ± 0.0028
3,UCCUGGAUGUCGAAGCAUAGUAAUAAGUUA,< 0.0001
4,UCCUGGAUGUCGAACGUACGUAUUUAGUUA,< 0.0001
5,UCCUGGAUCAGCUUGCAUUCUAUUUACAAA,< 0.0001
